Compound activity as filed in PubChem BioAssay.
A selection: hits, their analogues and other compounds. The true share with any hit is near 21%.
Pf growth 48h: P. falciparum growth inhibition at 48 hours (one generation); actives 5.9% (n = 310,000); AID 504832; Potency, µM (titrated, usually from 28.7 µM), usual class: inhibitors; P. falciparum luciferase growth in erythrocytes, 48 h
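Erythrocytes infected with P. falciparum carrying an integrated firefly luciferase reporter (2% hematocrit, 0.1% parasitemia final) were exposed to compounds in RPMI 1640 with 0.5% Albumax at 37 C, 5% CO2. Growth inhibition was scored as reduced luminescence.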
Pf growth 96h: P. falciparum growth inhibition at 96 hour, primary screen for plastid delayed-death inhibitors. P. falciparum luciferase reporter growth, 96 h. Potency, µM (doses to about 28.7 µM), actives largely listed as inhibitors. actives 6.9% (n = 320,000). AID 504834
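Readout is luminescence from an integrated firefly luciferase in P. falciparum. Red cells, 2% hematocrit and 0.05% parasitemia final, were cultured with compound through two parasite generations (96 hours) at 37 C, 5% CO2.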
Shiga toxin inh: blocks Shiga toxin action in Vero cells; inhibition, % at 38.7 µM; Vero cells, Shiga toxin protein synthesis inhibition reporter; actives 9.2% (n = 290,000); AID 2315; in the data active means inhibition mostly above about 28%, no sharp cut-off; inactive means mostly below about 43%
NS1 function inh: blocks influenza NS1 protein function | Potency, µM (series often up to 46.1 µM) | actives 0.4% (n = 270,000) | AID 2326; calls by dose curve; further: actives are rising curves; nearly all actives have a fitted effect of over 50% in size
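Growth recovery, yeast-based: influenza A NS1 expressed in S. cerevisiae causes slow growth, and suppressors are detected by OD600. The parent strain without NS1 is used as positive control.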
CHX counter: affects cycloheximide protein synthesis inhibition readout, counter-screen. actives 12% (n = 300,000). cell reporter, cycloheximide protein synthesis inhibition counterscreen. max response, %; in the data active means max response mostly above about 13%, no sharp cut-off; inactive means mostly below about 14%; further: read at 38.3 µM for the half of the compounds with a filed dose
Hits are given with their value. Unless noted, the call rests on the fitted dose curve; in most records, active means well fitted inhibition curve with a large enough effect; inconclusive means small, poorly fitted or top-dose-only effect, or another doubt; inactive means no such curve, though single readings can be large or run the other way.

O=C(Nc1ccc(OC(F)(F)F)cc1)c1cccc(-n2cnnn2)c1 was read as Pf growth 48h inconclusive and Pf growth 96h 10µM.
`N/C(=N\O)c1cccc(CS(=O)(=O)c2ccccn2)c1` gave Pf growth 48h inactive, Pf growth 96h inactive, Shiga toxin inh inactive, NS1 function inh inactive and CHX counter inactive.
Cc1ccc(NC(=O)C(c2ccccc2)N2CCN(CC(=O)NC3CC3)CC2)cc1Cl (stereo unspecified) was read as Pf growth 48h 5.2µM and Pf growth 96h inconclusive.
Screening COc1ccccc1OCC(=O)Nc1ccc(S(=O)(=O)N2CCCC2)cc1 returned Pf growth 48h inactive, Pf growth 96h inactive, Shiga toxin inh inactive, NS1 function inh inactive and CHX counter inactive.
`O=C(COC(=O)c1ccccc1Br)NCCc1ccc(F)cc1` gave Pf growth 48h inactive, Pf growth 96h inactive, Shiga toxin inh inactive, NS1 function inh inactive and CHX counter 30.8.
For C=CCn1c(COc2ccccc2)nnc1SCc1ccc(C#N)cc1 the results were Pf growth 48h inactive, Pf growth 96h 0.928µM, Shiga toxin inh inactive, NS1 function inh inactive and CHX counter inactive.
Cc1ccc(S(=O)(=O)Nc2ccccc2F)cc1C(=O)N1CCN(c2ccccc2O)CC1 was read as Pf growth 48h inconclusive and Pf growth 96h inactive.
Fc1ccc(-n2cnnn2)c(F)c1 was read as Pf growth 48h inactive, Pf growth 96h inactive, Shiga toxin inh inactive, NS1 function inh inactive and CHX counter inactive.
Screening CC1CCN(CCCNS(=O)(=O)c2cc(Br)cc3c2N(C(=O)C2CC2)CC3)CC1 returned Pf growth 48h inactive, Pf growth 96h inactive, Shiga toxin inh inactive, NS1 function inh inactive and CHX counter inactive.
CC(C)Sc1oc(-c2ccco2)nc1S(=O)(=O)c1ccc(F)cc1 was read as Pf growth 48h inconclusive, Pf growth 96h 15µM, Shiga toxin inh inactive, NS1 function inh inactive and CHX counter inactive.
Screening Clc1ccc2nc(SCc3nnc(-c4ccccc4)o3)[nH]c2c1 returned Pf growth 48h inactive, Pf growth 96h inactive, Shiga toxin inh inactive, NS1 function inh inactive and CHX counter inactive.
CC(C)(C)C(=O)c1sc2nc(-c3cccs3)cc(C(F)(F)F)c2c1N was read as Pf growth 48h inactive, Pf growth 96h inactive, Shiga toxin inh inactive, NS1 function inh inactive and CHX counter inactive.
For CSc1ncccc1C(=O)Nc1cccc(C)n1 the results were Pf growth 48h inactive, Pf growth 96h inactive, Shiga toxin inh inactive, NS1 function inh inactive and CHX counter inactive.
`CCOc1ccc(-n2cc(C(=O)N3CCCCCC3)c3cc(OC)c(OC)cc3c2=O)cc1` gave Pf growth 48h inconclusive, Pf growth 96h inconclusive, Shiga toxin inh inactive, NS1 function inh inactive and CHX counter inactive.
Screening COc1ccc(-c2nn3c(-c4ccco4)nnc3s2)cc1OC returned Pf growth 48h inconclusive, Pf growth 96h inactive, Shiga toxin inh inactive, NS1 function inh inactive and CHX counter inactive.
For O=C(Nc1ccc(NC(=O)c2cccs2)cn1)c1ccccc1 the results were Pf growth 48h inactive, Pf growth 96h inactive, Shiga toxin inh 87 and CHX counter 60.
For Cc1c(N(C(=O)CNC(=O)c2ccccc2)C2(C(=O)NC3CCCCC3)CCCCC2)c(=O)n(-c2ccccc2)n1C the results were Pf growth 48h 5.86µM, Pf growth 96h inconclusive, Shiga toxin inh inactive and CHX counter inactive.
Screening CN(Cc1ccccc1)C(=O)N[C@@H](Cc1ccccc1)C(=O)O returned Pf growth 48h inactive, Pf growth 96h inactive, Shiga toxin inh inactive, NS1 function inh inactive and CHX counter inactive.
Screening FC(F)(F)c1cc(CO[C@@H]2CCCN[C@@H]2c2ccccc2)cc(C(F)(F)F)c1 returned Pf growth 48h 12µM and Pf growth 96h inconclusive.
Screening COc1cc(C=O)ccc1OCCCCOc1ccccc1[N+](=O)[O-] returned Pf growth 48h inactive, Pf growth 96h inactive, Shiga toxin inh 35, NS1 function inh inactive and CHX counter 15.
Screening CN(C)c1ccc(NC(=O)CSc2nnc(C3CCCCC3)n2N)cc1 returned Pf growth 48h inactive, Pf growth 96h inactive, Shiga toxin inh 31, NS1 function inh inactive and CHX counter 24.
O=C(C1CCN(S(=O)(=O)c2ccc3c(c2)OCCO3)CC1)N1CCc2ccccc21 was read as Pf growth 48h inconclusive, Pf growth 96h 10.4µM, Shiga toxin inh inactive, NS1 function inh inactive and CHX counter inactive.
Cc1ccccc1C(=O)NNC(=O)c1cccn1C was read as Pf growth 48h inactive and Pf growth 96h inactive.
Screening O=C(C1CCCCN1S(=O)(=O)c1ccccc1)N1CCN(C(c2ccccc2)c2ccccc2)CC1 (stereo unspecified) returned Pf growth 48h 1.9µM, Pf growth 96h 1.9µM, Shiga toxin inh inactive, NS1 function inh inactive and CHX counter inactive.
For NC(=O)C(c1ccc(Cl)cc1)c1ccc(Sc2ccc(Cl)cc2)nn1 (stereo unspecified) the results were Pf growth 96h inactive, Shiga toxin inh inactive, NS1 function inh inactive and CHX counter inactive.
O=C(CN(Cc1ccccc1)S(=O)(=O)c1cccc(C(F)(F)F)c1)NC1CCCCC1 was read as Pf growth 48h inactive, Pf growth 96h inconclusive, Shiga toxin inh inactive, NS1 function inh inactive and CHX counter inactive.
Cc1ccc(CNC(=O)COc2ccc(S(=O)(=O)N3CCCC3)cc2)cc1 was read as Pf growth 48h inconclusive, Pf growth 96h inactive, Shiga toxin inh inactive, NS1 function inh inactive and CHX counter inactive.
CN(CCOc1cccc2ccccc12)Cc1ccccc1 was read as Pf growth 48h inactive, Pf growth 96h 4.1µM, Shiga toxin inh inactive, NS1 function inh inactive and CHX counter inactive.
For Cc1cc(C(=O)COC(=O)C2=COCCO2)c(C)n1-c1ccc2c(c1)OCO2 the results were Pf growth 96h inactive, Shiga toxin inh 138, NS1 function inh inactive and CHX counter 66.
Screening O=C(Nc1ncc(Cc2ccc(C(F)(F)F)cc2)s1)c1ccc(-c2cccc([N+](=O)[O-])c2)o1 returned Pf growth 48h inconclusive, Pf growth 96h 0.37µM, Shiga toxin inh inactive, NS1 function inh inactive and CHX counter inactive.
CCCC[C@]12Cc3cc(C#N)ccc3C(O1)c1c(cc(C)n(Cc3ccccc3)c1=O)O2 was read as Pf growth 48h inconclusive, Pf growth 96h inconclusive, Shiga toxin inh inactive, NS1 function inh inactive and CHX counter inactive.
O=C(/C=C/c1cccs1)Nc1nc(-c2ccccc2)cs1 was read as Pf growth 48h inconclusive, Pf growth 96h inactive, Shiga toxin inh 63, NS1 function inh inactive and CHX counter 40.
`CCN(Cc1ccncc1)Cc1cn(C)nc1-c1ccc(Oc2ccccc2)cc1` gave Pf growth 48h inconclusive, Pf growth 96h inactive, Shiga toxin inh inactive, NS1 function inh inactive and CHX counter inactive.
For Brc1ccc(CNCc2cccs2)cc1 the results were Pf growth 48h inactive, Pf growth 96h inactive, Shiga toxin inh inactive, NS1 function inh inconclusive and CHX counter inactive.
Screening CN1CCN(C(=O)/C(=C/c2cccnc2)NC(=O)c2cccc(Br)c2)CC1 returned Pf growth 48h inactive, Pf growth 96h inactive, Shiga toxin inh inactive, NS1 function inh inactive and CHX counter inactive.
